The list is not random: actives were taken first. Their share in the collection is about 2.5%.
MEKK3 PB1 HTS = MEKK3-MEK5 PB1 interaction, increase or decrease; bead-based flow cytometry, Alexa488-MEK5 binding to MEKK3; actives lie on both sides; 0 = blocked by unlabeled MEK5, 100 = vehicle; binding response (% of control), % at 10 µM; Q99759; AID 1529; actives 1.4% (n = 290,000);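 active means binding response more than 3 SD above or below the average of its plate-row segment, actives on both sides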;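 further: Alexa488 bead fluorescence after subtracting the streptavidin-only scavenger bead signal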
Target sequence (Q99759 whole entry, looked up): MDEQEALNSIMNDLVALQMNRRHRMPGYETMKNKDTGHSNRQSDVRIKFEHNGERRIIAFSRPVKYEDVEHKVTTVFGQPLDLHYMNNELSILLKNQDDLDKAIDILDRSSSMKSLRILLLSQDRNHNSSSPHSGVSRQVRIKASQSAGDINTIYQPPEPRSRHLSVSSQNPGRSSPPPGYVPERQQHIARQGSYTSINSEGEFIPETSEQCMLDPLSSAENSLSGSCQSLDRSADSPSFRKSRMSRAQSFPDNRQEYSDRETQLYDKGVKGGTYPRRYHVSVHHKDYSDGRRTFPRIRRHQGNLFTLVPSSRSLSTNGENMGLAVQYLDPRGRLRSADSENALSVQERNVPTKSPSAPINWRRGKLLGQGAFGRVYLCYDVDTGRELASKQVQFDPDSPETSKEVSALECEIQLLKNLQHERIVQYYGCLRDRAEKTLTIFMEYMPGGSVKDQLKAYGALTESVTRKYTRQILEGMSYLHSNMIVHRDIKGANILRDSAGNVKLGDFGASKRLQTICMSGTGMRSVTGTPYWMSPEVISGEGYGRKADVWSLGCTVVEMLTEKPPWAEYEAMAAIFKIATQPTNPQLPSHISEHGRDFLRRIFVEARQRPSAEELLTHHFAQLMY
MEKK2mut PB1 HTS = signal of MEK5 binding to mutant human MEKK2 PB1 domain. actives 0.35% (n = 290,000). percent response, % at 10 µM. bead flow cytometry, Alexa488-MEK5 binding to MEKK2 mutant; in the data active means percent response above about 24%, passing the limit was not always enough
GRK2 inh = blocks RNA aptamer binding to human GRK2; P25098; bead flow cytometry, FAM-aptamer displacement from GRK2; inhibition of aptamer binding, % at 10 µM; actives 0.59% (n = 330,000);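 active means inhibition of aptamer binding above 40%, roughly 3 SD of noise, on plates passing a quality check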;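 further: median bead fluorescence of bound FAM aptamer so fluorescent compounds give negative values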
MEKK2wt PB1 HTS = raises or lowers MEK5 binding to wildtype human MEKK2 PB1 domain. Q9Y2U5. bead flow cytometry, Alexa488-MEK5 binding to MEKK2 WT; actives lie on both sides. actives 1.1% (n = 290,000). binding response (% of control), % at 10 µM. AID 1531; in the data active means binding response below about 67% or above about 130%
GRK2 inh confirm = confirmation of human GRK2 inhibitors displacing RNA aptamer; actives 4% (n = 2,000); shares compounds with GRK2 inh; AID 504451; bead-bound GRK2, FAM-aptamer displacement, flow cytometry; aptamer displacement, % at 10 µM;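 active means aptamer displacement above 40%, near three times the noise of non-fluorescent compounds, on plates passing quality checks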;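 further: negative values mostly reflect intrinsic compound fluorescence rather than true enhancement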
Aptamer quench 1 = fluorescent aptamer quenching in GRK2 counter-screen dose response; shares compounds with GRK2 inh; Fluorescent RNA aptamer beads, flow cytometry; hits give high values; fluorescence change (kMESF span), kMESF (no concentration beside the values); 110 tested, under 10 active;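 active means compounds whose bead fluorescence drops by more than 37 kMESF across the dose range, marking them as dye quenchers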
Aptamer quench SP = counter-screen for GRK2 aptamer inhibitors: fluorescent aptamer quenchers | 2,000 tested, under 10 active | Carboxyfluorescein RNA aptamer on beads, flow cytometry quenching; hits give low values | AID 504580 | shares compounds with GRK2 inh | fluorescence response (% of DMSO), % at 10 µM;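 active means compounds that quench the bead-bound fluorescent RNA probe, cutting fluorescence to under half of the solvent control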;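 further: counterscreen run without GRK2 so only probe quenching by compound is measured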
GRK2 CP2 = human GRK2 inhibition confirmation, cherry pick 2 | AID 504782 | bead-bound GRK2, FAM-aptamer displacement, flow cytometry | shares compounds with GRK2 inh | 360 tested, under 10 active | inhibition of aptamer binding, % at 10 µM;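 active means inhibition of aptamer binding above 40%, about triple the noise seen with nonglowing compounds, on plates passing quality control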;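 further: negative values mostly come from compounds that fluoresce themselves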
FAM quench CP2 = counter-screen for GRK2 binding hits: quenchers of fluorescent RNA aptamer. shares compounds with GRK2 inh. carboxyfluorescein RNA aptamer beads, flow cytometry quenching; hits give low values. fluorescence response vs DMSO, % at 10 µM. 360 tested, under 10 active. AID 588494;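 active means response vs DMSO under 50%, meaning signal dropped by over half, treated as fluorescence quencher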;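 further: labelled aptamer on streptavidin beads without GRK2 as a quench counter-screen; 100% = bead fluorescence of DMSO wells and lower means quenching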
* = called active by the depositor; . = no result given.

SMILES	MEKK3 PB1 HTS	MEKK2mut PB1 HTS	GRK2 inh	MEKK2wt PB1 HTS	GRK2 inh confirm	Aptamer quench SP	others
NCC(=O)NCC(=O)OCc1ccccc1	119	0	0	114	.	.
COc1ccccc1CNC(=O)C(=O)NCC1OCCN1S(=O)(=O)c1ccc2c(c1)OCCO2 (stereo not drawn)	119	8	41*	112	-2	100
CNC(=O)c1c[nH]c2ccc(S(=O)(=O)Nc3ccccc3F)cc2c1=O	114	14	93*	106	8	103
O=C(N/N=C/c1ccc([N+](=O)[O-])o1)C1CC1	.	.	83*	.	23	99
CC(=O)c1c(C)[nH]c(C(=O)OCn2nnc3ccccc3c2=O)c1C	108	8	0	113	.	.
CSc1ccccc1C(=O)N1CCN(S(=O)(=O)c2sc(C(=O)O)c(C)c2C(=O)O)CC1	.	.	4	.	.	.
COc1cc([N+](=O)[O-])cc2sc(NC(C)=O)nc12	108	-1	66*	102	0	95
O=C1CC(N2CCN(c3ccccc3)CC2)C(=O)N1c1cccc(Cl)c1 (stereo not drawn)	99	1	43*	100	3	96
NC(=O)N(CCC(=O)O)c1ccccc1	101	-2	78*	105	.	.	GRK2 CP2=29;FAM quench CP2=99
COc1ccccc1/C=C/C(=O)Nc1cccc(C(C)=O)c1	96	-5	34	95	.	.
CN(C)c1ccc(-n2cccc2)cc1	109	9	0	110	.	.	GRK2 CP2=-7;FAM quench CP2=102
CCN(CC)CCNC(=O)CNC(=O)c1nn(-c2ccc(OC)cc2)c(=O)c2ccccc12	101	1	0	102	1	95
Cc1ccc(F)cc1NC(=O)CSc1nnc(CNC(=O)c2ccco2)n1C	.	.	70*	.	0	98
Cc1nnc(C)c2c(C)n(Cc3ccc4c(c3)OCO4)c(C)c12	99	6	64*	106	-13	93
COc1ccc(-n2c(=O)[nH]cc(C(=O)Nc3ccc(NC(C)=O)cc3)c2=O)cc1	98	2	0	102	.	.
Cn1c(N2CCN(C(=O)Nc3ccc(C(F)(F)F)cc3)CC2)nc2ccccc21	100	1	3	101	-1	97
CC1CCC(NC(=O)C2CCN(c3nc4ccccc4s3)CC2)CC1 (stereo not drawn)	101	1	2	103	.	.
O=CNc1ccccc1Oc1ccccc1	106	7	0	108	.	.
O=S(=O)(Nc1cccc(-c2ccc3nncn3n2)c1)c1cccs1	102	-4	0	94	.	.
COc1ccc(CN([C@H](C)CO)S(=O)(=O)N(Cc2ccccc2)[C@H](CO)C(C)C)cc1	.	.	46*	.	-3	96
CCCn1c2ccccc2c2cn[nH]c(=O)c21	105	4	18	108	0	99
Cc1cccc(N2CCN(C(=O)COc3cc(=O)n(C)c4ccccc34)CC2)c1C	103	-2	2	100	.	.
O=C(O)CCC(=O)NC1CCCCCCC1	99	0	65*	101	0	104
O=C(Nc1ccccc1Cl)c1ccccc1Oc1ccc(C(F)(F)F)cc1[N+](=O)[O-]	83	-14	1	85	.	.
CC(=O)c1cn(CC(=O)Nc2ccccc2F)c2ccccc12	101	-1	72*	103	-6	103
SMILES	MEKK3 PB1 HTS	MEKK2mut PB1 HTS	GRK2 inh	MEKK2wt PB1 HTS	GRK2 inh confirm	Aptamer quench SP	others
CCC(CC)COC(=O)C1=C(C)NC(=O)NC1c1cccc([N+](=O)[O-])c1 (stereo not drawn)	110	11	4	108	.	.
COC(=O)c1c(C(=O)OC)c(-c2ccc(F)cc2)n2c1CSC2	111	11	0	106	.	.
Cc1cc(-c2nc(-c3ccncc3)no2)ccc1[N+](=O)[O-]	103	5	25	104	0	102
COCCN(C(=O)CSc1nnc(-c2ccccc2C)n1C)c1c(N)n(Cc2ccccc2)c(=O)[nH]c1=O	115	-1	3	106	.	.
CCCCc1nc2sc3c(c2c(=O)[nH]1)CCC3	110	11	58*	112	-2	99
O=C(Cn1nnc(-c2ccccc2)n1)Nc1cccc(S(=O)(=O)N2CCOCC2)c1	.	.	0	.	.	.
O=C(CSc1ccccc1)Nc1ccc(Cl)c(S(=O)(=O)N2CCOCC2)c1	.	.	21	.	-3	97
Cc1ccc(-n2ncc(C(=O)O)c2C2CCN(C(=O)OC(C)(C)C)CC2)cc1	106	4	43*	107	-4	102
COc1ccc(-n2nc(C(=O)NCC(=O)NCc3ccccc3OC)c3ccccc3c2=O)cc1	99	3	0	103	.	.
O=C(NC1=NCCS1)c1cc(-c2ccc(-c3ccccc3)cc2)nc2ccccc12	98	6	0	100	.	.
CCOC(=O)Cc1csc(N/N=C\c2ccccc2OC)n1	105	4	0	110	.	.
CCCN(CCC)c1cc(Cl)nc(N)n1	120	-2	0	104	.	.
CCOC(=O)C1=C(C)Nc2nc(SCc3cccnc3)nn2C1c1ccc(OC)cc1 (stereo not drawn)	102	1	55*	104	2	100
COc1ccccc1-n1cnnc1SC(C)C(=O)NCC1CCCO1 (stereo not drawn)	.	.	5	.	.	.
c1ccn(-c2ccc(-c3ccn[nH]3)cc2)c1	99	-5	0	95	.	.
COc1ccc(Cl)cc1S(=O)(=O)NCc1cccs1	106	14	51*	105	-7	97
COc1ccc(CC(=O)Nc2ccc(S(=O)(=O)N(C)C3CCN(C)CC3)cc2)cc1	.	.	0	.	.	.
CCC1Sc2ccc(S(=O)(=O)CCC(=O)Nc3ccccc3Cl)cc2NC1=O (stereo not drawn)	88	-19	1	81	.	.	GRK2 CP2=28;FAM quench CP2=98
Cc1nn2c(Nc3ccc(F)cc3)c3c(nc2c1-c1ccccc1)CCC3	119	1	0	108	.	.
COc1ccc(C(=O)Nc2ccc(Nc3ccccc3)cc2)cc1OC	101	0	86*	102	0	101

Source: PubChem
